TLR4 MyD88 comp: blocks binding of human TLR4 to MyD88; O00206+Q99836; AID 861; HeLa CL3-4 TLR4/MyD88 BLA complementation, FRET ratio; 200,000 compounds, 0.18% hits; inhibition, % at 8.4 µM; in the data active = inhibition above about 25%;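 also: 0% = vehicle and 100% = reference inhibitor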
m5-HT2A agonist: mouse HTR2A agonism via beta-arrestin recruitment | 360,000 compounds, 0.66% hits | AID 624169 | P35363 | activation, % at 7.6 µM | CHO-K1 mHTR2A beta-arrestin complementation, luminescence; percent of 30 µM serotonin response;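 active = activation above a run cutoff, the mean activation of all tested compounds plus 3 SD, cut at about 14% in these data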;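 also: 0% = plate median of compound wells and 100% = 30 µM serotonin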
Target sequence (P35363 whole entry, looked up): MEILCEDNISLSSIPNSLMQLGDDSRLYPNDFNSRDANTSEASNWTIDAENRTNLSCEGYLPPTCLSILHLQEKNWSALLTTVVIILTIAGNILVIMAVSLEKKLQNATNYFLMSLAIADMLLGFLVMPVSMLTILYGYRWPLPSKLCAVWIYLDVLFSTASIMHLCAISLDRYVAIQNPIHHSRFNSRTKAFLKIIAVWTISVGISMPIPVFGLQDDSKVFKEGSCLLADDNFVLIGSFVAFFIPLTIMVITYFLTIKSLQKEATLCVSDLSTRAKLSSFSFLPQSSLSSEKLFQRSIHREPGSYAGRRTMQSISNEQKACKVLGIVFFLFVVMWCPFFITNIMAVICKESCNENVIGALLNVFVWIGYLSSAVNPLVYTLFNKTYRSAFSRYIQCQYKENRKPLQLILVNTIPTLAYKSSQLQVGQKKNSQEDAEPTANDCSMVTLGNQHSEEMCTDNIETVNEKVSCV
TLR9-MyD88 inh: TLR9-MyD88 interaction inhibition; CHO BLA complementation TLR9-MyD88, CCF4 FRET ratio; inhibition, % at 4.98 µM; 340,000 compounds, 0.21% hits; AID 504734;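 active = inhibition above the mean over all tested compounds plus 3 SD, cut at about 21% in these data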;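 also: 0% = DMSO only wells and 100% = clavulanate BLA inhibitor control wells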
CRFR2-BP antag: CRF-BP/CRF-R2 complex antagonism; HEK293 CRF-R2/CRF-BP, CRF-induced calcium fluorescence; inhibition, % at 11.8 µM; 350,000 compounds, 0.59% hits;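 active = inhibition of the ligand-induced calcium signal above about 50% at the single tested concentration, limit read from the data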
ABHD5-PLIN5 inh: blocks binding of human ABHD5 to perilipin-5; 360,000 compounds, 0.78% hits; Q00G26+Q8WTS1; inhibition, % at 4 µM; Split G. princeps luciferase complementation, luminescence, 4 h;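 active = inhibition above the mean inhibition across every tested compound plus 3 SD, cut at about 22% in these data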;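 also: 0% = DMSO only wells and the 100% control is not disclosed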
NOD2-RIPK2 inh: blocks binding of human NOD2 to RIPK2; inhibition, % at 4.98 µM; CHO BLA complementation NOD2-RIPK2, CCF4 ratio; O43353; AID 624267; 360,000 compounds, 0.38% hits; in the data active = inhibition above about 21%;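 also: 0% = vehicle only and 100% = reference blocker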
Starred values were filed as active, the others as inactive; · = no result given. This is a sample that favours compounds with a hit; in the whole collection about 2.4% have one here.

SMILES	TLR4 MyD88 comp	m5-HT2A agonist	TLR9-MyD88 inh	CRFR2-BP antag	ABHD5-PLIN5 inh	NOD2-RIPK2 inh
COc1ccc(Nc2cc(C)nc(NCc3ccccc3)n2)cc1	·	3.4	·	-19.5	22.2*	-0.8
CN(Cc1cc(Cl)cc(Cl)c1)CC(C(=O)c1ccccc1)c1ccccc1 (stereo not drawn)	·	-4.0	2.4	0.7	6.6	-3.1
C=Cn1cc[n+](CC(=O)c2ccc(Cl)cc2)c1	·	6.9	1.7	117.2*	1.7	-1.8
Cc1cccc(-n2c(N)cc(=O)nc2SCC(=O)Nc2nnc(C)s2)c1	-1.3	11.9	7.4	23.6	-0.6	5.8
CCN(CC)S(=O)(=O)c1ccc(Cl)c(NC(=O)c2cc(Cl)cc(Cl)c2)c1	3.4	-0.8	-14.4	53.0*	-3.9	-2.5
O=C1CN(C(=O)Cn2ncc(Cl)c(Cl)c2=O)c2ccccc2N1	21.8	0.6	8.3	-1.2	-1.9	15.6
COc1ccc(-c2cc3ccccc3[nH]2)cc1	·	-4.7	3.6	59.7*	-7.9	0.8
CCOC(=O)/C(C#N)=C\N(C)C	-5.6	7.6	-8.1	27.9	16.7	-0.7
Cc1cc(C)cc(C(=O)N2CCC(CCC(=O)NC3CC3)CC2)c1	·	-4.8	7.1	6.9	11.8	-18.6
Cc1c(C(=O)O)sc(S(=O)(=O)N2CCN(C(=O)Cc3ccc(F)cc3)CC2)c1C(=O)O	·	-0.5	-6.6	51.9*	7.4	-5.3
COc1cc(C(=O)O)c2ccccc2n1	2.6	2.2	-20.8	64.9*	2.8	-6.2
CN(C)c1ccc(NC(=O)CSc2nnc(-c3ccco3)c(-c3ccco3)n2)cc1	·	-2.9	2.2	4.7	-5.4	-12.0
N#Cc1c(-c2ccccc2)nc(SCc2cccc(Cl)c2)[nH]c1=O	·	-7.3	7.7	55.7*	-0.2	6.5
COc1ccc(/C=N/OCC(=O)N=Nc2c(O)[nH]c3ccc(Br)cc23)cc1	0.6	-1.7	0.4	54.6*	-5.6	-11.0
CCN(CC)S(=O)(=O)c1cccc(-c2nnc(SCc3nc4ccccc4s3)o2)c1	-5.5	-0.6	4.6	0.7	1.2	-2.8
CC(C)(C)c1cc(C(=O)NNC(=O)Nc2cccc(Cl)c2)n(Cc2ccccc2)n1	·	-7.2	-1.5	51.0*	-4.8	3.7
N#Cc1ccc(C(C(=O)NC2CCCCC2)n2c(=O)c(-c3ccccc3)nc3ccccc32)cc1 (stereo not drawn)	·	-2.3	·	·	2.2	-5.4
Cc1ccc2nc(N(CCCN(C)C)C(=O)CS(=O)(=O)c3ccccc3)sc2c1	·	-9.4	3.7	-15.1	-3.1	6.9
COc1cc(C[C@@H]2C(=O)OC[C@H]2Cc2ccc(OC)c(OC)c2)ccc1O	·	16.1*	-4.2	2.1	4.7	1.4
Cc1cccnc1NC(=O)C(C)Oc1ccccc1 (stereo not drawn)	3.1	-1.8	-5.5	79.6*	1.2	-1.6
CC1=C(C(=O)N2CCOCC2)CC(CC(=O)NCCCCc2ccccc2)C(=O)N1Cc1ccc(C(C)(C)C)cc1 (stereo not drawn)	·	-0.3	2.3	10.3	7.7	-8.0
CCOC(=O)c1cc(C#N)c(SC)nc1-c1ccccc1	-1.7	-3.3	0.0	11.5	-0.8	5.2
O=C(Oc1c(Br)cc([N+](=O)[O-])cc1Br)c1cccnc1	-9.9	0.6	3.8	68.4*	7.2	4.0
Cc1cc(N2C(=O)C=CC2=O)c([N+](=O)[O-])cc1C	5.2	-2.9	-0.2	45.9	33.0*	21.9*
N#C/C(=N\Nc1ccc(Cl)cc1)C(=O)c1ccccc1	-7.8	-2.0	-7.8	83.3*	6.4	3.0
SMILES	TLR4 MyD88 comp	m5-HT2A agonist	TLR9-MyD88 inh	CRFR2-BP antag	ABHD5-PLIN5 inh	NOD2-RIPK2 inh
O=C(N/N=C/c1c[nH]c2ccccc12)c1ccc(Br)cc1	·	-2.9	-2.6	-3.6	-1.2	3.3
CCOC(=O)[C@]12CCCC=C1N(Cc1ccco1)C(=O)[C@H](CC(=O)NCc1cccs1)C2	·	-0.9	·	·	13.7	0.9
CC(C)c1nc2ccccc2n1CC(O)COC1CCCCC1 (stereo not drawn)	7.7	3.3	-5.0	18.5	0.0	-8.6
CCOC(=O)c1cc(C#N)c(N2CCN(c3ccccn3)CC2)nc1-c1ccccc1	-2.7	-3.4	7.5	54.2*	0.5	-8.1
COc1ccc(CCNC(=O)c2cccn2C)cc1	·	5.4	15.5	54.8*	1.0	-6.6
Cc1ccc(-c2nn(C)c(=O)c3ccccc23)cc1CO	1.1	0.7	0.8	68.7*	-0.6	-1.3
COc1ccccc1N/C=C/c1onc(C)c1[N+](=O)[O-]	22.6	-1.0	13.0	-68.3	5.2	0.9
O=C(NCCCN1CCOCC1)/C(=C/c1ccc(-c2cccc([N+](=O)[O-])c2)o1)NC(=O)c1ccccc1	·	-0.2	-7.5	18.4	-3.0	-1.3
CC(=O)Nc1ccc(CN2C(=O)C(C)(C)ON=C2c2ccc(C(F)(F)F)cc2)cc1	·	1.1	·	·	3.3	-4.3
CC(C)C(=O)Nc1ccc(-c2nc3ncccc3o2)cc1	·	2.4	2.5	15.0	-1.6	-10.6
CCCCCCn1cc(CN2CC(N3CCN(C)CC3)CS2(=O)=O)nn1 (stereo not drawn)	·	7.1	·	·	5.3	-7.5
COc1cc(C(=O)NCc2ccccc2Cl)ccc1OCC(=O)N1CCOCC1	·	3.3	6.1	62.0*	4.2	-10.9
CC(C)(C)OC(=O)N1Cc2cc3ccccc3nc2C1	·	-0.5	5.5	-7.5	2.1	-8.1
C=CCn1cnc2c(c1=O)c1nc3ccccc3nc1n2/N=C/c1cccc(OC)c1OC	·	-0.5	-2.3	54.0*	-0.6	-1.2
Cc1oc(=O)c(NC(=O)c2ccccc2)cc1C(=O)c1ccccc1	1.1	-2.4	7.7	-13.4	22.7*	6.0
N=c1c(C(=O)NCc2ccco2)cc2c(=O)n3ccccc3nc2n1Cc1ccccc1	0.9	0.5	-25.0	9.0	21.2	-0.4
CCc1ccc(S(=O)(=O)/N=C2/C=C(Sc3ncn[nH]3)C(=O)c3ccccc32)cc1	-10.0	6.5	-14.4	-8.5	32.3*	-2.2
N=c1n(CCN2CCCCC2)c2ccccc2n1CC(=O)c1ccc(Cl)c(Cl)c1	·	-14.0	·	-18.3	22.0*	-5.8
CC(=O)N1CCc2cc(NC(=O)C3(C)CCN3Cc3ccccc3OC(F)F)ccc21 (stereo not drawn)	·	-2.1	·	·	-7.9	0.0
O=C(NC1CCCC1)C(c1ccccc1)n1c(-c2cccc3ccccc23)nc2ccccc21 (stereo not drawn)	·	0.9	·	·	5.0	-0.4
Cc1ccc2cccc(Oc3ncnc4scc(-c5ccccc5)c34)c2n1	6.3	-3.8	4.8	65.9*	-4.2	5.8
CC(=O)c1cc(C#N)c(N2CCN(c3ccccc3)CC2)nc1C	·	3.9	-1.9	-17.1	-4.6	-8.9
